PubChem BioAssay AID1159580 (chemical genetic matrix, 2015)
The campaign covered roughly 5,500 compounds. About 2,000 (36%) were called active. Inconclusive results (about 18%) are left out. Rule as the data show it: active = normalized growth mostly below about 0.91 (no sharp cut-off); inconclusive = no clear call, values can overlap the other calls; inactive = mostly above about 0.92. This is one part of the list.

Test: chemical genetic growth profiling, strain panel (AID 1159580);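 also: tested at 20 µM; growth read once vehicle control cultures reached saturation at 30 °C; 1 = growth at the plate median or of vehicle wells; lower values mean less growth of the strain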
Conditions: S. cerevisiae deletion strains, growth OD

Measured: normalized growth

COc1ccc(-c2coc3cc(OC)cc(OC)c3c2=O)cc1
inactive: locus YAL021C, strain ccr4, active compounds read low 1 | locus YAL026C, strain drs2, active compounds read low 0.985 | locus YAL030W, strain snc1, active compounds read low 0.987 | locus YBL061C, strain skt5, active compounds read low 0.972 | locus YBR009C, strain hhf1, active compounds read low 0.988 | locus YBR023C, strain chs3, active compounds read low 0.97 | locus YBR171W, strain sec66, active compounds read low 0.994 | locus YBR231C, strain swc5, active compounds read low 0.989 | locus YBR279W, strain paf1, active compounds read low 0.993 | locus YCL011C, strain gbp2, active compounds read low 0.979 | locus YCL016C, strain dcc1, active compounds read low 0.997 | locus YCL061C, strain MRC1, active compounds read low 0.989 | locus YCL069W, strain vba3, active compounds read low 0.996 | locus YCR088W, strain abp1, active compounds read low 0.991 | locus YDL005C, strain med2, active compounds read low 1 | locus YDL040C, strain nat1, active compounds read low 0.987 | locus YDR001C, strain nth1, active compounds read low 0.984 | locus YDR069C, strain doa4, active compounds read low 1 | locus YDR137W, strain rgp1, active compounds read low 0.974 | locus YDR159W, strain sac3, active compounds read low 0.987 | locus YDR195W, strain ref2 1.04 | locus YDR297W, strain sur2, active compounds read low 0.983 | locus YDR334W, strain swr1, active compounds read low 1 | locus YDR335W, strain msn5, active compounds read low 0.997 | locus YDR392W, strain spt3, active compounds read low 0.843 | locus YEL003W, strain gim4, active compounds read low 0.987 | locus YEL037C, strain rad23, active compounds read low 0.988 | locus YEL061C, strain CIN8 (second series), active compounds read low 0.99 | locus YER015W, strain faa2, active compounds read low 0.99 | locus YER016W, strain bim1, active compounds read low 0.99 | locus YER111C, strain swi4, active compounds read low 0.991 | locus YER155C, strain BEM2 (second series), active compounds read low 0.946 | locus YFR010W, strain ubp6, active compounds read low 1 | locus YGL167C, strain pmr1, active compounds read low 0.982 | locus YGL173C, strain kem1, active compounds read low 0.98 | locus YGL227W, strain vid30, active compounds read low 0.992 | locus YGL240W, strain doc1, active compounds read low 0.982 | locus YGL253W, strain hxk2, active compounds read low 0.995 | locus YHR013C, strain ard1, active compounds read low 0.96 | locus YHR027C, strain rpn1, active compounds read low 0.994 | locus YHR142W, strain chs7, active compounds read low 0.93 | locus YJL092W, strain hpr5, active compounds read low 0.991 | locus YJL095W, strain BCK1 (second series), active compounds read low 1.01 | locus YJL115W, strain asf1, active compounds read low 0.996 | locus YJL129C, strain trk1, active compounds read low 0.969 | locus YJL154C, strain vps35, active compounds read low 0.998 | locus YJL164C, strain tpk1, active compounds read low 0.981 | locus YJL166W, strain qcr8, active compounds read low 0.986 | locus YJL187C, strain SWE1, active compounds read low 0.988 | locus YKL160W, strain elf1, active compounds read low 0.986 | locus YKR026C, strain gcn3, active compounds read low 0.988 | locus YKR091W, strain srl3, active compounds read low 0.989 | locus YLL001W, strain dnm1, active compounds read low 0.976 | locus YLL026W, active compounds read low 0.987 | locus YLL041C, strain sdh2, active compounds read low 0.991 | locus YLR027C, strain aat2, active compounds read low 0.998 | locus YLR221C, strain rsa3, active compounds read low 0.978 | locus YLR258W, strain gsy2, active compounds read low 0.987 | locus YLR262C, strain YPT6 (second series), active compounds read low 0.968 | locus YLR320W, strain mms22, active compounds read low 0.971 | locus YLR342W, strain FKS1, active compounds read low 0.994 | locus YLR357W, strain rsc2, active compounds read low 0.988 | locus YLR370C, strain arc18, active compounds read low 0.992 | locus YLR384C, strain iki3, active compounds read low 0.987 | locus YML120C, strain ndi1, active compounds read low 0.989 | locus YMR058W, strain fet3, active compounds read low 0.987 | locus YMR125W, strain sto1, active compounds read low 1.01 | locus YMR129W, active compounds read low 0.987 | locus YMR205C, strain PFK2, active compounds read low 0.959 | locus YMR231W, strain pep5, active compounds read low 0.977 | locus YNL071W, strain lat1, active compounds read low 0.988 | locus YNL209W, strain ssb2, active compounds read low 0.995 | locus YNL248C, strain rpa49, active compounds read low 0.999 | locus YNL322C, strain KRE1 (second series), active compounds read low 0.994 | locus YNR049C, strain mso1, active compounds read low 1 | locus YOR001W, strain rrp6, active compounds read low 1.01 | locus YOR070C, strain gyp1, active compounds read low 1.01 | locus YOR080W, strain dia2, active compounds read low 1 | locus YOR083W, strain WHI5, active compounds read low 0.984 | locus YOR106W, strain vam3, active compounds read low 0.974 | locus YOR265W, strain rbl2, active compounds read low 0.984 | locus YOR270C, strain vph1, active compounds read low 0.885 | locus YOR290C, strain snf2, active compounds read low 0.948 | locus YPL051W, strain arl3, active compounds read low 0.972 | locus YPL078C, strain atp4, active compounds read low 0.975 | locus YPL106C, strain sse1, active compounds read low 0.964 | locus YPL240C, strain hsp82, active compounds read low 0.984
